The record followed here is PubChem BioAssay (NCATS).

Assay [1] can be described thus: qHTS for Inhibitors of the Functional Ribonucleoprotein Complex (vRNP) of Lassa (LASV) Arenavirus: LASV Primary Screen - GLuc reporter signal (AID 1347082; calls by dose curve; tested in HEK293 reporter line; further: nearly all actives have a fitted effect of over 60% in size; further: potency means the concentration at half of the fitted maximal effect; on activity change, negative = inhibition: on the % scale 0 is the no-effect control and ±100 the full control effect).
A short description of assay [2]: qHTS for Inhibitors of the Functional Ribonucleoprotein Complex (vRNP) of Lassa (LASV) Arenavirus: Viability assay - alamar blue signal for LASV Primary Screen (AID 1347083; calls by dose curve; tested in HEK293 reporter line; further: nearly all actives have a fitted effect of over 80% in size; further: potency means the concentration at half of the fitted maximal effect). For orientation: qHTS replaces the single test concentration by a dilution series.
The nature of assay [3]: qHTS for Inhibitors of the Functional Ribonucleoprotein Complex (vRNP) of Lymphocytic Choriomeningitis Arenaviruses (LCMV): Viability assay - alamar blue signal for LCMV Primary Screen (AID 1347085; calls by dose curve; tested in HEK293 reporter line; further: nearly all actives have a fitted effect of over 80% in size; further: potency means the concentration at half of the fitted maximal effect).
For assay [4], the target named is Nucleoprotein (Lymphocytic choriomeningitis virus (strain Armstrong)) (UniProt P09992). In words: qHTS for Inhibitors of the Functional Ribonucleoprotein Complex (vRNP) of Lymphocytic Choriomeningitis Arenaviruses (LCMV): LCMV Primary Screen - GLuc reporter signal (AID 1347086). Further: nearly all actives have a fitted effect of over 70% in size. Further: potency means the concentration at half of the fitted maximal effect. On activity change, negative = inhibition: on the % scale 0 is the no-effect control and ±100 the full control effect.
Chain of Nucleoprotein (Lymphocytic choriomeningitis virus (strain Armstrong)) (P09992 whole entry, looked up): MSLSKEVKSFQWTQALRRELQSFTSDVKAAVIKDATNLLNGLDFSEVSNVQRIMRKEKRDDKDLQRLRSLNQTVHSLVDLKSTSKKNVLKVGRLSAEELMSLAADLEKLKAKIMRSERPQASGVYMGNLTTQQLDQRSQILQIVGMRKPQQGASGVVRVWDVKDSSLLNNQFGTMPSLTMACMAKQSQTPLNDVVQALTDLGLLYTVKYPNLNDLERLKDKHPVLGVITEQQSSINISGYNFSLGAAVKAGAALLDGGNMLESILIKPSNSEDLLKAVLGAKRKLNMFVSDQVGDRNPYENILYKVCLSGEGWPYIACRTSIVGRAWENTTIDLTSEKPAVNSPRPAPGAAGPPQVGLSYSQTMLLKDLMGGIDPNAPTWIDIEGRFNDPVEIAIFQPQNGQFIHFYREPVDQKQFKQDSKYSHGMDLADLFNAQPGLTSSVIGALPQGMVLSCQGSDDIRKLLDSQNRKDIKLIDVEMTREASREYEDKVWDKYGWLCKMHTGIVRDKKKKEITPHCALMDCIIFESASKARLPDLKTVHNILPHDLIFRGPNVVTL
Assay [5] is described as follows: Primary qHTS for small molecule stabilizers of the endoplasmic reticulum resident proteome: Secreted ER Calcium Modulated Protein (SERCaMP) assay (AID 1508630; active means well fitted inhibition curve with a large enough effect; further: on the % scale 0 is the no-effect control and ±100 the full control effect). A digest of the protocol: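 The SH-SY5Y reporter protocol was run at 3 concentrations up to 38.3 uM (primary) or 11 concentrations (follow-up): 16 h compound, 100 nM thapsigargin for 4 h, then extracellular luciferase luminescence.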

The target of assay [6] is Cytochrome P450 2C19 (Homo sapiens) (UniProt P33261). The assay can be described thus: qHTS Assay for Inhibitors and Substrates of Cytochrome P450 2C19 (AID 899; active means well fitted inhibition curve with a large enough effect; further: potency means the concentration at half of the fitted maximal effect; nearly all actives have a fitted effect of over 60% in size). Put shortly:
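Luminescent read-out of luciferin formed from Luciferin-H EGE (10uM, equal to KM). Enzyme 5nM in 50mM KPO4; compound added, 10 min at 37C, then NADPH regenerating system for 60 min at 37C. Full inhibition defined by 57uM ketoconazole.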

Assay [7] can be described thus: qHTS Assay for Lipid Storage Modulators (AID 1519). On activity change, negative = inhibition: on the % scale 0 is the no-effect control and ±100 the full control effect. The note with it: Drosophila S3 cells, BODIPY lipid droplet/cell ratio, laser cytometry, cells loaded with oleic acid. A digest of the protocol: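 Cells seeded at 5,000 per well were treated with compounds over a concentration series and loaded with oleic acid (400 uM, as added). Lipid droplet fluorescence (488 nm excitation, 500-530 nm channel) was read by laser-scanning cytometry and normalized to 20 uM Triacsin C.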

Assay [8] can be described thus: qHTS profiling of the MIPE4 collection as inhibitors of Plasmodium falciparum (DD2) proliferation (AID 743345; call rule not given here). The note with it: P. falciparum Dd2 in erythrocytes, SYBR Green DNA, 72 h; at 28.5 µM (top of the series) unless noted. Put shortly:
(§1)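 Parasite DNA was quantified by SYBR Green I fluorescence (ex 485, em 535 nm) after overnight lysis in saponin/Triton buffer at room temperature. Cultures at 0.3% parasitemia and 2.5% hematocrit were first exposed to compound for 72 h at 37 C; signals were normalised to artemisinin (0.29 uM) and vehicle wells.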

Assay [9] can be described thus: qHTS profiling of the MIPE4 collection as inhibitors of Plasmodium falciparum (DD2) proliferation (Rep 2) (AID 743346; call rule not given here). The note with it: P. falciparum Dd2 in erythrocytes, SYBR Green DNA, 72 h; at 28.5 µM (top of the series) unless noted. Put shortly:
as §1

A short description of assay [10]: Cytotoxicity counterscreen for inhibitors of SARS-CoV-2 cell entry (AID 1645845). Further: nearly all actives have a fitted effect of over 50% in size. Put shortly: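 Counterscreen run in the same HEK293-ACE2 line as the pseudotyped-particle entry assay, without particles. Viability after 48 h at 37 C was read as ATP luminescence, scaled between cell-containing and cell-free wells.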
(In general: A counterscreen serves to expose hits that act by an unwanted route or on another target.)

The nature of assay [11]: Primary qHTS to identify inhibitors of SARS-CoV-2 cell entry (AID 1645846). Further: nearly all actives have a fitted effect of over 45% in size. The settings on record: activity change, negative = inhibition: at 57.1 µM (top of the series) unless noted. A digest of the protocol: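 Luminescence readout (Bright-Glo luciferase) 48 h after pseudoparticle addition. HEK293-ACE2 cells, 1500/well; compound pre-incubation 1 h; Normalized to spike PP and bald PP.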

A short description of assay [12]: qHTS profiling of the MIPE4 collection as inhibitors of Plasmodium falciparum (3D7) proliferation (AID 743344; call rule not given here;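 further: scaled between DMSO vehicle wells and 0.29 µM artemisinin as full inhibition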). The settings on record: P. falciparum 3D7 in erythrocytes, SYBR Green DNA fluorescence, 72 h; at 28.5 µM (top of the series) unless noted. Put shortly:
as §1

Assay [13] is described as follows: Confirmatory qHTS to identify inhibitors of SARS-CoV-2 cell entry (AID 1645844). Further: potency means the concentration at half of the fitted maximal effect; nearly all actives have a fitted effect of over 45% in size. A digest of the protocol: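 HEK293-ACE2, overnight seeding; cpd 1 h, 37C/5% CO2; + SARS-CoV-2-S MLV PP (Wuhan-Hu-1, ΔC19); 48 h; Bright-Glo luminescence. Data normalised to S PP and bald PP wells.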
Assay [14] is described as follows: VSVG counterscreen qHTS to identify inhibitors of SARS-CoV-2 cell entry (AID 1645847). Further: potency means the concentration at half of the fitted maximal effect; nearly all actives have a fitted effect of over 65% in size. A digest of the protocol:
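HEK293-ACE2 cells (Expi293F stably expressing human ACE2) were pretreated with compound for 1 h at 37 °C, then infected with MLV-based VSV-G pseudotyped particles for 48 h. Luciferase luminescence was normalized to VSV-G PP and bald PP wells.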

Records with an inconclusive call do not appear. Calls of active or inactive are those of the source. Unless noted, the call rests on the fitted dose curve.

Chain of Cytochrome P450 2C19 (Homo sapiens) (P33261 whole entry, looked up): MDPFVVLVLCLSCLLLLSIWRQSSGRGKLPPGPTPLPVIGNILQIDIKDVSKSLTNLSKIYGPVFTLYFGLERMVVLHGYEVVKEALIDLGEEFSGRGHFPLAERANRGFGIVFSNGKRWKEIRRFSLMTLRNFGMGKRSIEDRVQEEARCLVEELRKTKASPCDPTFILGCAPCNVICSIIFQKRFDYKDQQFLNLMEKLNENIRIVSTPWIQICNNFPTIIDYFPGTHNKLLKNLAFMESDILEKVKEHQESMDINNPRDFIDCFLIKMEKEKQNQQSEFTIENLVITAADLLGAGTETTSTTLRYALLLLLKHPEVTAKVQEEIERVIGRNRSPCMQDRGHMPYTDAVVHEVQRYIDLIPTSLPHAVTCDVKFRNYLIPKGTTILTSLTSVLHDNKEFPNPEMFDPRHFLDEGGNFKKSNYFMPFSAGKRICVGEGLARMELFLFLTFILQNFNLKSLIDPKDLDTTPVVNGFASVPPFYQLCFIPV

As for `COC(=O)C1=CO[C@@H](C)[C@@H]2CN3CC[C@]4(C(=O)Nc5c4ccc(OC)c5OC)[C@H]3C[C@H]12`, the Potency result in [1], in assay [2], in [3], in [4] and in assay [5] was “inactive” throughout.

Take `O=C1C[C@@H](c2ccc(O)cc2)Oc2cc(O)cc(O)c21`: the Potency in assay [6] was 7.94 µM (active). Also, the activity change, negative = inhibition in [7] (at 25.7 µM (top of the series)) was 0.577% (inactive). Further, the figures for the max response in assay [7] (measured here: cell count channel max response) and in [7] (measured here: lipid channel max response) were -18.3% and -14.1%, respectively. Further, the parasite growth remaining, % of DMSO control (lower = more inhibition) in assay [8] worked out at 72.2%. In [9], this compound registered a parasite growth, % of control (lower = inhibition) of 56.8%. In addition, the Potency result in assay [1], in assay [2], in [3], in assay [4], in [10] and in assay [11] was “inactive” in each case.

Regarding `C[N+](C)([O-])CCNc1ccc(NCC[N+](C)(C)[O-])c2c1C(=O)c1c(O)ccc(O)c1C2=O`, in [12], the parasite growth, % of DMSO control came to 49%. In assay [9], this compound showed a parasite growth, % of control (lower = inhibition) of 41.1%. In addition, the Potency entry in [1], in [2], in [3], in assay [4] and in assay [10] was “inactive” in each case. Besides, the figures for the Potency in assay [13] and in [14] were 19.2 µM (active) and 10.8 µM (active), respectively. In assay [11], the activity change, negative = inhibition is -13.5%.

`Nc1nccc(-c2ccc3noc(-c4ccc(Cl)cc4)c3c2)n1`: the Potency in assay [1] is 2.43 µM (active); in assay [2], 7.69 µM (active); in assay [3] it was 6.85 µM (active); in assay [4] it was 4.85 µM (active). Also, in assay [10], the Potency entry is “inactive”.
